Test [1] is described as follows: APR_HepG2_P-H2AX_72hr: Apredica 72-hour HepG2 Assay for H2AX Phosphorylation (AID 2282916).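 Further: phospho-histone H2A.x immunostain intensity per cell marking DNA damage.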 To be noted: imaging, actives raise or lower the signal. In a few lines:
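Phospho-histone H2A.x immunofluorescence, multiplexed with Hoechst and c-Jun, quantified by high-content imaging. Compounds applied to HepG2 for 72 h across ten concentrations (0.39–200 uM, 0.5% DMSO), in duplicate; DMSO baseline.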

A short description of test [2]: APR_HepG2_MitoMembPot_72hr: Apredica 72-hour HepG2 Assay for Mitochondrial Membrane Potential (AID 2282917). As to conditions: imaging, actives raise or lower the signal. The gist of the method:
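HepG2 cells dosed 72 hr with compound at 0.39–200 uM in duplicate, 0.5% v/v DMSO final. Mitochondria stained with 250 nM MitoTracker Red CMXRos for 30 min before formaldehyde fixation, imaged by high-content fluorescence; bidirectional fit versus DMSO.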

A short description of test [3]: APR_HepG2_MitoticArrest_72hr: Apredica 72-hour HepG2 Assay for Mitotic Arrest (AID 2282918). As to conditions: high-content imaging, actives raise or lower the signal. The gist of the method:
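High-content imaging of fixed human HepG2 cells after 72 h compound exposure (0.39–200 uM, duplicates, 0.5% DMSO); mitotic arrest scored from phospho-histone H3 and nuclear Hoechst staining relative to DMSO.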

A short description of test [4]: APR_HepG2_MicrotubuleCSK_72hr: Apredica 72-hour HepG2 Assay for Microtubule CSK Stabilty (AID 2282919). As to conditions: HepG2 microtubule cytoskeleton, high-content imaging, actives raise or lower the signal. In a few lines: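 HepG2, 72 hr cmpd exposure, 0.39–200 uM (10 pts, duplicate), 0.5% DMSO. 3.7% formaldehyde fix, 0.5% Triton perm, anti-alpha-tubulin/Cy5 plus Hoechst. HCS fluorescence intensity; bidirectional fit vs DMSO baseline; taxol as positive control.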

Test [5] in a line: APR_HepG2_P-H2AX_24hr: Apredica 24-hour HepG2 Assay for H2AX Phosphorylation (AID 2282920). To be noted: high-content imaging, actives raise or lower the signal. In a few lines: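 High-content imaging of phospho-histone H2A.x immunofluorescence, nuclei counterstained with Hoechst 33342, in fixed HepG2 cells. Compounds ran 0.39–200 uM in duplicate for 24 h, final DMSO 0.5%. Signal change fitted both directions against DMSO.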

Test [6] is described as follows: APR_HepG2_StressKinase_72hr: Apredica 72-hour HepG2 Assay for Stress Kinase (AID 2282921). To be noted: HepG2 stress kinase (phospho-c-Jun) imaging, actives raise or lower the signal. In a few lines:
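Stress kinase signal is phospho-c-Jun immunofluorescence (1:500 primary, Cy3 secondary) in fixed, permeabilized human HepG2 cells imaged at 20x. Exposure lasted 72 hr over ten concentrations from 0.39 to 200 uM, 0.5% DMSO, in duplicate. Bidirectional fit versus DMSO.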

Test [7] is described as follows: APR_HepG2_StressKinase_24hr: Apredica 24-hour HepG2 Assay for Stress Kinase (AID 2282922). To be noted: HepG2 stress kinase (phospho-c-Jun) imaging, actives raise or lower the signal. The gist of the method: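 Read-out: phospho-c-Jun immunofluorescence (Cy3 secondary) quantified by high-content imaging at 20x, nuclei defined by Hoechst 33342. Human HepG2 liver cells dosed 24 hr, 0.39–200 uM, DMSO 0.5% v/v; gain or loss of signal fitted relative to DMSO.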

A short description of test [8]: APR_HepG2_p53Act_72hr: Apredica 72-hour HepG2 Assay for p53 Activation (AID 2282923).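 Further: average cellular p53 protein immunofluorescence intensity in HepG2 cells.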 As to conditions: high-content imaging, actives raise or lower the signal. The gist of the method: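 After 72 h with compound (ten points, 0.39 to 200 uM, final DMSO 0.5% v/v), fixed HepG2 cells were labelled with sheep anti-p53 and Hoechst 33342 and imaged; gain or loss versus DMSO scored.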

Test [9] in a line: APR_HepG2_MitoMass_72hr: Apredica 72-hour HepG2 Assay for Mitochondrial Mass (AID 2282924).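 Further: MitoTracker Red CMXRos stain intensity per cell imaged as mitochondrial mass.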 As to conditions: high-content imaging, actives raise or lower the signal. In a few lines:
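Read-out: MitoTracker Red fluorescence intensity from automated imaging (20x, six fields per well) in human HepG2 liver cells. Dosing ran 72 hr, 0.39–200 uM, 0.5% DMSO; bidirectional curve fitting versus DMSO baseline.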

Test [10] can be described thus: APR_HepG2_NuclearSize_72hr: Apredica 72-hour HepG2 Assay for Nuclear Size (AID 2282925). To be noted: high-content imaging, actives raise or lower the signal. The gist of the method: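 Read-out: nuclear diameter from Hoechst 33342 images (ArrayScan, 20x, six fields/well), via cell-cycle image analysis. HepG2 were dosed 0.39–200 uM for 72 hr in 0.5% DMSO. Bidirectional fit relative to DMSO.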

A short description of test [11]: ATG_CRE_CIS: Attagene CIS-FACTORIAL HepG2 Assay for human cAMP Responsive Element (CRE) binding protein 3 (AID 2282926). To be noted: HepG2 CRE cis-reporter, Attagene multiplexed mRNA; actives raise or lower the signal. The gist of the method: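 Endogenous transcription factor activity read via CRE-regulated reporter transcripts in transfected HepG2 cells. After 24 h exposure, RNA was reverse-transcribed, amplified, fluorescently labelled and sized by capillary electrophoresis; gain or loss fitted against DMSO.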

The target of test [12] is CCAAT/enhancer-binding protein beta (Homo sapiens) (UniProt P17676). Description: ATG_C_EBP_CIS: Attagene CIS-FACTORIAL HepG2 Assay for human CCAAT/Enhancer Binding Protein (C/EBP) beta (AID 2282927). To be noted: HepG2 Attagene cis-factorial transcription factor reporter; actives raise or lower the signal. The gist of the method:
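HepG2, transient MRTU transfection, 24 h treatment. RT-PCR plus CE fluorescence; DMSO negative control, bidirectional fit.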

A short description of test [13]: ATG_CMV_CIS: Attagene CIS-FACTORIAL HepG2 Assay for human CMV (Internal Marker) (AID 2282928).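 Further: endpoint acts as a background internal control marker rather than a target.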 As to conditions: HepG2 CMV promoter reporter, transcription factor profiling; actives raise or lower the signal. In a few lines:
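Fluorescence intensity of RT-PCR-derived reporter fragments, resolved by capillary electrophoresis, gives the signal. HepG2 liver cells bearing transfected cis-element reporters were treated 24 h; activity in either direction was fit relative to DMSO-treated controls.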

The nature of test [14]: ATG_AP_1_CIS: Attagene CIS-FACTORIAL HepG2 Assay for human Activator Protein 1 (AP-1) (AID 2282931). As to conditions: HepG2 Attagene cis-factorial AP-1 reporter mRNA; actives raise or lower the signal. In a few lines: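 We transfected HepG2 cells transiently with a set of cis-regulated reporter transcription units, dosed them for 24 h, and quantified reporter mRNA via RT-PCR and capillary electrophoresis, scoring gain or loss of signal relative to DMSO.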

Test [15] can be described thus: ATG_AP_2_CIS: Attagene CIS-FACTORIAL HepG2 Assay for human Activator Protein 2 (AP-2) (AID 2282932). To be noted: HepG2 AP-2 cis-reporter, Attagene transcription factor profiling; actives raise or lower the signal. In a few lines:
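Liver-derived HepG2 line, cis-reporter system measuring endogenous factors; 24 h dosing; reporter mRNA detected by fluorescent RT-PCR and capillary electrophoresis.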

A short description of test [16]: ATG_BRE_CIS: Attagene CIS-FACTORIAL HepG2 Assay for human Bone Morphogenetic Protein (BMP) Response Element (BRE) (AID 2282933). As to conditions: HepG2 BMP response element reporter, Attagene transcription factor profiling; actives raise or lower the signal. The gist of the method: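 HepG2 cells transiently transfected with CIS reporter units (endogenous TF activity, BMP response element), dosed 24 h. Reporter mRNA quantified by RT-PCR, fluorescent labelling and capillary electrophoresis; bidirectional fit vs DMSO baseline.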

Test [17] addresses Retinoic acid receptor alpha (Homo sapiens) (UniProt P10276). The test is described as follows: ATG_DR5_RAR_CIS: Attagene CIS-FACTORIAL HepG2 Assay for human Retinoic Acid Receptor Alpha (RARE), DR5 submotif (AID 2282934).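 On AC50: reporter responds to endogenous RAR alpha beta and gamma in HepG2 not RARA alone.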 To be noted: HepG2 Attagene cis-factorial RARE DR5 reporter, mRNA; actives raise or lower the signal. The gist of the method: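 After 24 h of chemical exposure, transiently transfected HepG2 cells were lysed for total RNA; the DR5-regulated reporter transcript was quantified via RT-PCR and capillary electrophoresis, with activity fitted bidirectionally against DMSO.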

Test [18] deals with Aryl hydrocarbon receptor (Homo sapiens) (UniProt P35869). Description: ATG_Ahr_CIS: Attagene CIS-FACTORIAL HepG2 Assay for human Aryl Hydrocarbon Receptor (Ahr) (AID 2282930). To be noted: HepG2 AhR cis-factorial reporter transcription; actives raise or lower the signal. The gist of the method: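 Endogenous factor activity is tracked through cis-promoter reporter units transfected into HepG2 cells. Transcript levels at 24 h are read by fluorescent RT-PCR and capillary electrophoresis, with activity in either direction scored relative to DMSO.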
Chain of Aryl hydrocarbon receptor (Homo sapiens) (P35869 whole entry, looked up): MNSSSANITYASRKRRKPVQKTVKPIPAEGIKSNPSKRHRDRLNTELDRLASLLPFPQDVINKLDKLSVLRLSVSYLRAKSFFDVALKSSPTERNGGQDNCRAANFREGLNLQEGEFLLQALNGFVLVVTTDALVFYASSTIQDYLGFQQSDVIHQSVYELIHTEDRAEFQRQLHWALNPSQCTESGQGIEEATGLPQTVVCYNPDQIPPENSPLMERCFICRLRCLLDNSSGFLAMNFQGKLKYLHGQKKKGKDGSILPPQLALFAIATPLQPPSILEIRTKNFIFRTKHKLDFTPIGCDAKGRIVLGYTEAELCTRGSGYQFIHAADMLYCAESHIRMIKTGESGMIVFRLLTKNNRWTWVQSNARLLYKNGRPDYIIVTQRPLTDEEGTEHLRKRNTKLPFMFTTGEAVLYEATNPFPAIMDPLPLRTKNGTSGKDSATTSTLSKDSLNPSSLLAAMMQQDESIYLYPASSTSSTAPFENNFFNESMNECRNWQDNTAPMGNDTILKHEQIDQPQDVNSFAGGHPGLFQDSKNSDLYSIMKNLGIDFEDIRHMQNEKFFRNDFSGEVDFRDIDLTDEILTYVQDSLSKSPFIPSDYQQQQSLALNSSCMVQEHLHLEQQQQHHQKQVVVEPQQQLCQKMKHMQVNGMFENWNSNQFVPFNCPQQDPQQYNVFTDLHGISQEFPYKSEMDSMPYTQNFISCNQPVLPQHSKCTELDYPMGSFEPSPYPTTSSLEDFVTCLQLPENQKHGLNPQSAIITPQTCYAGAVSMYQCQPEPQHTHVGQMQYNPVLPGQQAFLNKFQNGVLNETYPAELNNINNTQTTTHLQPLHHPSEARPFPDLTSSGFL

“And” between values parts separate entries of the source, which are not always exact repeats. Equal entries are not always repeated. Where a structure was tested more than once in an assay, its records may differ in their call. The source made the active and inactive calls. How the source made its calls: active means hit-call score of the fitted dose curve at least 0.9, where 1 is the maximum; inactive means score below 0.9.

A word on the AC50: it is the concentration at which the activity in the assay is half-maximal.

Chain of CCAAT/enhancer-binding protein beta (Homo sapiens) (P17676 whole entry, looked up): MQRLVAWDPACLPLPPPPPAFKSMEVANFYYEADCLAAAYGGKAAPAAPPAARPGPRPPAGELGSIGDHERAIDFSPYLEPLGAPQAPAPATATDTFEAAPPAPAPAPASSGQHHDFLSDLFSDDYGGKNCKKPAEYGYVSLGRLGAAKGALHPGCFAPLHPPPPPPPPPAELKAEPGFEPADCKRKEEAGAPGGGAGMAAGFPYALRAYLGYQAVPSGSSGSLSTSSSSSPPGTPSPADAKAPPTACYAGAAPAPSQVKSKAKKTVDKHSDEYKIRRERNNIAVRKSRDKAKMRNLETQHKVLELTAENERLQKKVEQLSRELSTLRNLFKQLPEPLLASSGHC
Chain of Retinoic acid receptor alpha (Homo sapiens) (P10276 whole entry, looked up): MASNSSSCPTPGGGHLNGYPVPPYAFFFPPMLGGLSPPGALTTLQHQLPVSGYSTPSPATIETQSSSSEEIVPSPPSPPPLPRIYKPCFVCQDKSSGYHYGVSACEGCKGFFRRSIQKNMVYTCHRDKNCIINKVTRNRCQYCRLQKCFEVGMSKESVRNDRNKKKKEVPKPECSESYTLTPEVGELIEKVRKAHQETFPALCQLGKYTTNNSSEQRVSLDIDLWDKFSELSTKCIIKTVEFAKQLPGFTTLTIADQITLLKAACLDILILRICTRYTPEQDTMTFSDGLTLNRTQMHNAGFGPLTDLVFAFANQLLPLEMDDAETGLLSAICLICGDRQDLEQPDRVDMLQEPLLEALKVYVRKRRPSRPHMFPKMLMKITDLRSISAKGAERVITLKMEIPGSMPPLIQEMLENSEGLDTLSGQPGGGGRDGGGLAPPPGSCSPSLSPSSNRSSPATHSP

In the case of `N#Cc1c(Cl)c(Cl)c(Cl)c(C#N)c1Cl`, the molecule was called inactive in test [1], in test [2], in [3], in [4], in [6] and in test [7]. The molecule was classed as inactive in test [8], in test [9], in [10], in [11], in test [12] and in test [13]. Also, the outcome in test [14], in test [15] and in [16] was inactive. The AC50 in test [5] was 0.322 µM (active); in [17] it was 0.167 µM (active).

In the case of `COP(=S)(OC)Oc1ccc(SC)c(C)c1`, the call in test [1], in [2], in test [3], in [4], in [5] and in test [6] was inactive. The molecule was classed as inactive in test [7], in test [8], in [9], in [10], in test [11] and in [12]. Also, the outcome in [13], in [14], in test [15], in test [16] and in test [17] was inactive.

In the case of `O=C(O)C(F)(F)C(F)(F)C(F)(F)C(F)(F)C(F)(F)C(F)(F)C(F)(F)F`, the result in test [1], in [3], in test [4], in test [5], in [6] and in [7] was inactive. For the same molecule, the molecule was classed as inactive in test [8], in test [9], in test [10], in [11], in test [12] and in test [13]. The call in [14], in test [15] and in test [16] was inactive. Also, the AC50 was 116 µM (active) and 111 µM (active) in test [2]; 150 µM (active) in test [14].

`CCC(C)Nc1c([N+](=O)[O-])cc(C(C)(C)C)cc1[N+](=O)[O-]` (stereo not given): the molecule was classed as inactive in test [1], in test [2], in [3], in test [5], in [6] and in [7]. The result in [9], in test [10], in test [12], in test [15] and in [16] was inactive. Also, the AC50 in [4] is 57.8 µM (active); in test [11], 7.44 µM (active); in test [13], 24.1 µM (active); in [14] it was 43.3 µM (active); in test [17] it was 6.5 µM (active).

As for `CCC(C)(NC(=O)c1cc(Cl)c(C)c(Cl)c1)C(=O)CCl` (stereo not given), the call in [1], in [2], in test [3], in test [4], in [5] and in test [6] was inactive. The outcome in test [7], in test [8], in [9], in test [10], in test [11] and in test [12] was inactive. The result in test [13], in [18], in test [14], in test [15], in test [16] and in [17] was inactive.

These data come from PubChem BioAssay (EPA / NIEHS).
